The text below walks through data of PubChem BioAssay (NCI).

The structures appear in SMILES notation. The panel holds about 83,000 compounds, 20% with a hit somewhere; the sample as a whole holds those more often.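 A percent growth of 40 corresponds to 60% growth inhibition; 0 means no net growth; -100 means all cells died. Active threshold: below 10.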 Values without a mark were called inactive. The source made the active and inactive calls.

Holding throughout (assay): NCI-60 one-dose screen, 48 h (100 = growth as untreated, 0 = no growth, -100 = all killed)
Common to all, as to conditions: 10 µM unless noted

Assay [1] deals with T-47D breast.
Assay [2] relates to BT-549 breast.
Assay [3] deals with MDA-MB-435 melanoma.
For assay [4], the system named is SW-620 colon.
Assay [5] concerns MCF7 breast.
For assay [6], the system named is HCT-116 colon.
For assay [7], the system named is HCC-2998 colon.
For assay [8], the system named is KM12 colon.

Regarding `CSc1ccc(C(=O)C[n+]2cccc(C)c2)cc1`, the growth in assay [1] was 90.6%; in assay [2], 104%; in assay [3] it was 104%; in assay [4], 102%; in assay [5], 97.2%; in assay [6], 101%. Besides, the growth in assay [7] is 115%; in assay [8], 100%.

As to `Nc1ncnc2c1ncn2C1OC(COC(c2ccccc2)(c2ccccc2)c2ccccc2)C(O)C1O` (stereo not given), the growth in assay [1] was 103%; in assay [2], 94%; in assay [3], 99.6%; in assay [4], 98%; in assay [5], 94.2%; in assay [6] it was 92.4%. The growth in assay [7] is 78.9%; in assay [8], 99.2%.

For the compound `COc1ccc(-c2nn(-c3cccc(Cl)c3)cc2-c2cc(-c3ccc(Br)cc3)[nH]c(=O)c2C#N)cc1`, the growth in assay [1] was 70.8%; in assay [2] it was 66.3%; in assay [3], 94.4%; in assay [4], 73.5%; in assay [5] it was 65%; in assay [6] it was 79.7%. For the same compound, the growth in assay [7] was 98.4%; in assay [8] it was 91.8%.

Take `COc1cc(CN(c2ccc(Cl)cc2)C2OC(=O)c3ccccc32)cc(OC)c1OC` (stereo not given): the growth in assay [1] was 42.3%; in assay [2], 44.8%; in assay [3], -45% (active); in assay [4], 30.8%; in assay [5] it was 31.3%; in assay [6], 28%. In addition, the values for the growth in assay [7] and in assay [8] were 73.8% and 31.8%, respectively.

For the compound `COc1ccc(C[C@H](N)C(=O)N[C@@H]2[C@@H](CO)OC(n3cnc4c(N(C)C)ncnc43)[C@@H]2O)cc1` (stereo not given in full), the growth in assay [1] was -8.69% (active); in assay [2], -72.1% (active); in assay [3], -85.4% (active); in assay [4], -67.8% (active); in assay [5] it was -7.03% (active); in assay [6], -84.6% (active). For the same compound, the growth was -94.6% (active) in assay [7] and -85.2% (active) in assay [8].

For `COC(=O)c1ccc(NC(N)=NCC(C)(C)COc2ccc(C(F)(F)F)cc2)nc1`, the growth in assay [1] was 28.7%; in assay [2], 66.5%; in assay [3] it was 58.3%; in assay [4], 27.3%; in assay [5], 8.58% (active); in assay [6], 0.764% (active). For the same compound, the growth is 2.3% (active) in assay [7] and 46.7% in assay [8].

Regarding `CN(C)c1ccc(/C=N/n2c(-c3cc(F)c(Cl)cc3Cl)nn(CN3CCOCC3)c2=S)cc1`, the growth in assay [1] is 94.1%; in assay [2], 91.3%; in assay [3], 80.7%; in assay [4], 109%; in assay [5], 118%; in assay [6] it was 92.6%. In addition, the growth was 111% in assay [7] and 102% in assay [8].

On to `CCN(CC)CC(=O)Nc1c(C)cccc1C`, for which the growth is 107% in assay [1]; 97.3% in assay [2]; 104% in assay [3]; 106% in assay [4]; 97% in assay [5]; 96.1% in assay [6]. The figures for the growth in assay [7] and in assay [8] were 114% and 113%, respectively.

Take `COc1cccc(-c2nc3sccn3c2-c2ccnc(NCCNC(=O)Nc3cccc(C(F)(F)F)c3)n2)c1`: the growth in assay [1] was 42.9%; in assay [2] it was 71.9%; in assay [3], 21.5%; in assay [4] it was 88.9%; in assay [5] it was 54.8%; in assay [6] it was 44.6%. The growth was 40.8% in assay [7] and 33.5% in assay [8].

In the case of `COc1cc(Nc2ncccc2C(=O)Nc2nc3ccc(F)cc3s2)cc(OC)c1OC`, the growth in assay [1] is 36.2%; in assay [2] it was 89.3%; in assay [3], 21%; in assay [4], 96.8%; in assay [5], 94.9%; in assay [6], 13.8%. In addition, the values for the growth in assay [7] and in assay [8] were 84.7% and 78.9%, respectively.

`CC(C)(C)OC(=O)N1CCN(CCn2cc(C(F)(F)F)c3c(Cl)ncnc32)CC1`: the growth in assay [1] was 90.3%; in assay [2] it was 118%; in assay [3], 47.1%; in assay [4], 12%; in assay [5], 87.4%; in assay [6] it was 12.1%. Moreover, the growth is 86.1% in assay [7] and 95.9% in assay [8].

Regarding `O=C1COc2ccccc2C(=O)N1CCCCN1CCCCC1`, the growth in assay [1] is 51.3%; in assay [2] it was 78.7%; in assay [3] it was 104%; in assay [4] it was 84.6%; in assay [5], 79.6%; in assay [6], 57.8%. The growth in assay [7] was 109%; in assay [8] it was 90.2%.

Regarding `O=C(Nc1ccc(-n2ccc3c(NC(=O)c4ccccc4)nccc32)cc1)c1ccc(Cl)c(C(F)(F)F)c1`, the growth in assay [1] is 62.3%; in assay [2], 37.6%; in assay [3], 11.6%; in assay [4], -45.8% (active); in assay [5], -62.6% (active); in assay [6], -92.4% (active). The figures for the growth in assay [7] and in assay [8] were 19.7% and -3.15% (active), respectively.

For `COc1ccc2c(-c3ccc(F)cc3)c(C#N)c(=NC(C)=O)oc2c1`, the growth in assay [1] is 55.8%; in assay [2] it was 29.1%; in assay [3] it was -3.09% (active); in assay [4] it was 23%; in assay [5], 21.4%; in assay [6] it was 25%. Besides, the growth in assay [7] is 60.3%; in assay [8], 30.3%.

Turning to `Cc1cc(O[C@@H]2O[C@@H](C)[C@H](O)[C@@H](O)[C@H]2O)c2c3c(c(O[C@@H]4O[C@@H](C)[C@H](O)[C@@H](O)[C@H]4O)cc2c1)C(=O)c1c(O)cccc1C3=O`, the growth in assay [1] is 56.6%; in assay [2], 6.47% (active); in assay [3] it was 92.8%; in assay [4], 93.4%; in assay [5], 81%; in assay [6], 81%. In addition, the growth in assay [7] is 91.1%; in assay [8], 86.8%.
